# Results published in PMC5540273 (PLoS ONE, 2017).
# Where “and” joins values, the source holds several entries; their conditions need not be identical. Equal values may be shown once. Read-outs that look alike come from different tables or passages of the source.
# Key:
# SRPK3 = settings: concentration: 1 μM, replicates: in singlicate; n = 1
# STK16 = settings: concentration: 1 μM, replicates: in singlicate, n = 1
# STK33 = settings: concentration: 1 μM, replicates: in singlicate; n = 1
# STK35 = settings: concentration: 1 μM, replicates: in singlicate, n = 1
# STK36 = settings: concentration: 1 μM, replicates: in singlicate, n = 1
# STK39 = settings: concentration: 1 μM, replicates: in singlicate, n = 1
# SYK = settings: concentration: 1 μM, replicates: in singlicate, n = 1
# SgK110 = settings: concentration: 1 μM, replicates: in singlicate; n = 1
# TAK1 = test system: T1, TAK1; settings: concentration: 1 μM, replicates: in singlicate, n = 1
# T1 construct: gene MAP3K7
# TAOK1 = settings: concentration: 1 μM, replicates: in singlicate, n = 1
# TAOK2 = settings: concentration: 1 μM, replicates: in singlicate; n = 1
# TAOK3 = settings: concentration: 1 μM, replicates: in singlicate, n = 1
# TBK1 = settings: concentration: 1 μM, replicates: in singlicate, n = 1
# TEC = settings: concentration: 1 μM, replicates: in singlicate, n = 1
# TESK1 = settings: concentration: 1 μM, replicates: in singlicate, n = 1
# TGFBR1 = settings: n = 1
# TGFBR2 = settings: concentration: 1 μM, replicates: in singlicate, n = 1
# TIE1 = settings: concentration: 1 μM, replicates: in singlicate, n = 1
# TIE2 = test system: T2, TIE2; settings: concentration: 1 μM, replicates: in singlicate, n = 1
# T2 construct: gene TEK
# TLK1 = settings: concentration: 1 μM, replicates: in singlicate, n = 1
# [1] = concentration: 1 μM, replicates: in singlicate
# 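Also: KINOMEscan kinase panel screen.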
smiles,measurement,setting,value
CC(C)(CN)c1nc(-c2ccc(Cl)c(O)c2)c(-c2ccncc2)[nH]1.O=C(O)C(F)(F)F [SB-477794],%Inh,SRPK3,0%
same,%Inh,STK16; 1 µM,18% and 0%
same,%Inh,STK33,52%
same,%Inh,STK35; 1 µM,59% and 62%
same,%Inh,STK36; 1 µM,86% and 87%
same,%Inh,STK39; 1 µM,42% and 20%
same,%Inh,SYK; 1 µM,13% and 28%
same,%Inh,SgK110,0%
same,%Inh,TAK1; 1 µM,62% and 75%
same,%Inh,TAOK1; 1 µM,2% and 16%
same,%Inh,TAOK2,0%
same,%Inh,TAOK3; 1 µM,6% and 0%
same,%Inh,TBK1; 1 µM,0% and 5%
same,%Inh,TEC; 1 µM,13% and 0%
same,%Inh,TESK1; 1 µM,100% and 56%
same,%Inh,"TGFBR1; concentration: 1 μM, replicates: in singlicate, 1 µM",98.8% and 96.2%
same,%Inh,TGFBR2; 1 µM,99.2% and 99.6%
same,%Inh,TIE1; 1 µM,1% and 0%
same,%Inh,TIE2; 1 µM,3% and 22%
same,%Inh,TLK1; 1 µM,20% and 11%
CC(=O)Nc1ccc(COc2ccc(Nc3ccnc4cc(-c5ccccn5)ccc34)cc2)cc1.Cl [GW440148],%Inh,SRPK3,0%
same,%Inh,STK16,23%
same,%Inh,STK33,0%
same,%Inh,STK35,0%
same,%Inh,STK36,0%
same,%Inh,STK39,13%
same,%Inh,SYK,0%
same,%Inh,SgK110,0%
same,%Inh,TAK1,0%
same,%Inh,TAOK1,0%
same,%Inh,TAOK2,0%
same,%Inh,TAOK3,0%
same,%Inh,TBK1,21%
same,%Inh,TEC,0%
same,%Inh,TESK1,9%
same,%Inh,TGFBR1; [1],8%
same,%Inh,TGFBR2,28%
same,%Inh,TIE1,26%
same,%Inh,TIE2,6%
same,%Inh,TLK1,38%
COc1cc(Nc2nccc(N3CCC(NC(=O)c4cccc(NC(C)=O)c4)C3)n2)cc(OC)c1OC (stereo not drawn) [GSK1379754],%Inh,SRPK3,16%
same,%Inh,STK16,64%
same,%Inh,STK33,2%
same,%Inh,STK35,0%
same,%Inh,STK36,0%
same,%Inh,STK39,0%
same,%Inh,SYK,39%
same,%Inh,SgK110,2%
same,%Inh,TAK1,0%
same,%Inh,TAOK1,0%
same,%Inh,TAOK2,0%
same,%Inh,TAOK3,0%
same,%Inh,TBK1,17%
same,%Inh,TEC,0%
same,%Inh,TESK1,15%
same,%Inh,TGFBR1; [1],0%
same,%Inh,TGFBR2,0%
same,%Inh,TIE1,61%
same,%Inh,TIE2,0%
same,%Inh,TLK1,0%
O=C(NCCNc1ccnc(Nc2ccc(F)cc2)n1)Nc1ccccc1F [GSK1379880],%Inh,SRPK3,2%
same,%Inh,STK16,4%
same,%Inh,STK33,0%
same,%Inh,STK35,0%
same,%Inh,STK36,48%
same,%Inh,STK39,3%
same,%Inh,SYK,26%
same,%Inh,SgK110,55%
same,%Inh,TAK1,0%
same,%Inh,TAOK1,0%
same,%Inh,TAOK2,0%
same,%Inh,TAOK3,0%
same,%Inh,TBK1,6%
same,%Inh,TEC,14%
same,%Inh,TESK1,0%
same,%Inh,TGFBR1; [1],0%
same,%Inh,TGFBR2,0%
same,%Inh,TIE1,0%
same,%Inh,TIE2,0%
same,%Inh,TLK1,2%
COc1cc2c(cc1OC[C@@H](O)CO)ncc1c3ccc(C#N)cc3[nH]c21,%Inh,SRPK3,25%
same,%Inh,STK16,0%
same,%Inh,STK33,36%
same,%Inh,STK35,0%
same,%Inh,STK36,0%
same,%Inh,STK39,0%
same,%Inh,SYK,0%
same,%Inh,SgK110,0%
same,%Inh,TAK1,81%
same,%Inh,TAOK1,0%
same,%Inh,TAOK2,0%
same,%Inh,TAOK3,0%
same,%Inh,TBK1,68%
same,%Inh,TEC,0%
same,%Inh,TESK1,0%
same,%Inh,TGFBR1; [1],23%
same,%Inh,TGFBR2,0%
same,%Inh,TIE1,0%
same,%Inh,TIE2,0%
same,%Inh,TLK1,11%
O=C(NCCNc1ccnc(Nc2ccc(F)cc2)n1)c1cc2ccccc2s1 [GSK1379874],%Inh,SRPK3,0%
same,%Inh,STK16,5%
same,%Inh,STK33,0%
same,%Inh,STK35,0%
same,%Inh,STK36,0%
same,%Inh,STK39,0%
same,%Inh,SYK,36%
same,%Inh,SgK110,0%
same,%Inh,TAK1,0%
same,%Inh,TAOK1,0%
same,%Inh,TAOK2,0%
same,%Inh,TAOK3,0%
same,%Inh,TBK1,17%
same,%Inh,TEC,8%
same,%Inh,TESK1,97.2%
same,%Inh,TGFBR1; [1],7%
same,%Inh,TGFBR2,0%
same,%Inh,TIE1,0%
same,%Inh,TIE2,0%
same,%Inh,TLK1,0%
C[C@@H](Oc1cc(-n2cnc3ccc(NC(=O)NC(C)(C)C)cc32)sc1C(N)=O)c1ccccc1Cl [GSK346294],%Inh,SRPK3,0%
same,%Inh,STK16,22%
same,%Inh,STK33,0%
same,%Inh,STK35,0%
same,%Inh,STK36,0%
same,%Inh,STK39,0%
same,%Inh,SYK,34%
same,%Inh,SgK110,0%
same,%Inh,TAK1,0%
same,%Inh,TAOK1,0%
same,%Inh,TAOK2,2%
same,%Inh,TAOK3,0%
same,%Inh,TBK1,27%
same,%Inh,TEC,20%
same,%Inh,TESK1,0%
same,%Inh,TGFBR1; [1],0%
same,%Inh,TGFBR2,4%
same,%Inh,TIE1,3%
same,%Inh,TIE2,0%
same,%Inh,TLK1,21%
CCc1nc(-c2cccc(C)c2)c(-c2ccnc(NCc3ccccc3)c2)s1,%Inh,SRPK3,0%
same,%Inh,STK16,19%
same,%Inh,STK33,0%
same,%Inh,STK35,0%
same,%Inh,STK36,0%
same,%Inh,STK39,0%
same,%Inh,SYK,0%
same,%Inh,SgK110,22%
same,%Inh,TAK1,0%
same,%Inh,TAOK1,0%
same,%Inh,TAOK2,0%
same,%Inh,TAOK3,0%
same,%Inh,TBK1,13%
same,%Inh,TEC,9%
same,%Inh,TESK1,0%
same,%Inh,TGFBR1; [1],2%
same,%Inh,TGFBR2,0%
same,%Inh,TIE1,13%
same,%Inh,TIE2,0%
same,%Inh,TLK1,22%
Fc1ccc(-c2ncn(CCCN3CCOCC3)c2-c2ccccn2)cc1 [SB-211742],%Inh,SRPK3,3%
same,%Inh,STK16,0%
same,%Inh,STK33,7%
same,%Inh,STK35,0%
same,%Inh,STK36,0%
same,%Inh,STK39,0%
same,%Inh,SYK,17%
same,%Inh,SgK110,16%
same,%Inh,TAK1,0%
same,%Inh,TAOK1,0%
same,%Inh,TAOK2,5%
same,%Inh,TAOK3,0%
same,%Inh,TBK1,21%
same,%Inh,TEC,0%
same,%Inh,TESK1,0%
same,%Inh,TGFBR1; [1],52%
same,%Inh,TGFBR2,6%
same,%Inh,TIE1,0%
same,%Inh,TIE2,27%
same,%Inh,TLK1,0%
Cc1nnc(-c2ccc(C)c(-c3ccc(C(=O)Nc4ccc(NS(C)(=O)=O)cc4)cc3)c2)o1 [GW702865],%Inh,SRPK3,3%
same,%Inh,STK16,0%
same,%Inh,STK33,0%
same,%Inh,STK35,0%
same,%Inh,STK36,24%
same,%Inh,STK39,14%
same,%Inh,SYK,33%
same,%Inh,SgK110,4%
same,%Inh,TAK1,4%
same,%Inh,TAOK1,0%
same,%Inh,TAOK2,0%
same,%Inh,TAOK3,0%
same,%Inh,TBK1,10%
same,%Inh,TEC,0%
same,%Inh,TESK1,11%
same,%Inh,TGFBR1; [1],0%
same,%Inh,TGFBR2,0%
same,%Inh,TIE1,0%
same,%Inh,TIE2,0%
same,%Inh,TLK1,0%
O=C(NCCCN1CCOCC1)c1cccc(Nc2nccc(Nc3ccc(Oc4ccccc4)cc3)n2)c1 [GW663929],%Inh,SRPK3,0%
same,%Inh,STK16,64%
same,%Inh,STK33,10%
same,%Inh,STK35,34%
same,%Inh,STK36,33%
same,%Inh,STK39,23%
same,%Inh,SYK,0%
same,%Inh,SgK110,0%
same,%Inh,TAK1,19%
same,%Inh,TAOK1,0%
same,%Inh,TAOK2,0%
same,%Inh,TAOK3,0%
same,%Inh,TBK1,26%
same,%Inh,TEC,70%
same,%Inh,TESK1,0%
same,%Inh,TGFBR1; [1],0%
same,%Inh,TGFBR2,7%
same,%Inh,TIE1,11%
same,%Inh,TIE2,0%
same,%Inh,TLK1,18%
c1ccc(-c2cc(-c3c[nH]nc3-c3ccccn3)ccn2)cc1 [GW576604],%Inh,SRPK3,0%
same,%Inh,STK16,0%
same,%Inh,STK33,8%
same,%Inh,STK35,0%
same,%Inh,STK36,0%
same,%Inh,STK39,2%
same,%Inh,SYK,6%
same,%Inh,SgK110,0%
same,%Inh,TAK1,16%
same,%Inh,TAOK1,0%
same,%Inh,TAOK2,0%
same,%Inh,TAOK3,0%
same,%Inh,TBK1,5%
same,%Inh,TEC,0%
same,%Inh,TESK1,9%
same,%Inh,TGFBR1; 1 µM,75%
same,%Inh,TGFBR2,62%
same,%Inh,TIE1,0%
same,%Inh,TIE2,0%
same,%Inh,TLK1,1%
Cc1cn2c(=O)cc(N3CCOCC3)nc2n1Cc1cccc(Cl)c1Cl [GSK2334006],%Inh,SRPK3,0%
same,%Inh,STK16,14%
same,%Inh,STK33,4%
same,%Inh,STK35,3%
same,%Inh,STK36,0%
same,%Inh,STK39,17%
same,%Inh,SYK,21%
same,%Inh,SgK110,0%
same,%Inh,TAK1,0%
same,%Inh,TAOK1,0%
same,%Inh,TAOK2,0%
same,%Inh,TAOK3,0%
same,%Inh,TBK1,0%
same,%Inh,TEC,12%
same,%Inh,TESK1,17%
same,%Inh,TGFBR1; [1],15%
same,%Inh,TGFBR2,0%
same,%Inh,TIE1,50%
same,%Inh,TIE2,19%
same,%Inh,TLK1,17%
O=c1cc(N2CCOCC2)nc2n(Cc3cccc(Cl)c3Cl)c(C3CC3)nn12 [GSK2358994],%Inh,SRPK3,0%
same,%Inh,STK16,10%
same,%Inh,STK33,0%
same,%Inh,STK35,0%
same,%Inh,STK36,3%
same,%Inh,STK39,0%
same,%Inh,SYK,0%
same,%Inh,SgK110,0%
same,%Inh,TAK1,0%
same,%Inh,TAOK1,0%
same,%Inh,TAOK2,0%
same,%Inh,TAOK3,0%
same,%Inh,TBK1,26%
same,%Inh,TEC,13%
same,%Inh,TESK1,14%
same,%Inh,TGFBR1; [1],0%
same,%Inh,TGFBR2,10%
same,%Inh,TIE1,0%
same,%Inh,TIE2,0%
same,%Inh,TLK1,25%
COCCNC(=O)c1ccc(-c2cc(C(=O)NC3CC3)cc(F)c2C)cc1 [GW868318],%Inh,SRPK3,20%
same,%Inh,STK16,0%
same,%Inh,STK33,10%
same,%Inh,STK35,0%
same,%Inh,STK36,2%
same,%Inh,STK39,16%
same,%Inh,SYK,1%
same,%Inh,SgK110,21%
same,%Inh,TAK1,14%
same,%Inh,TAOK1,29%
same,%Inh,TAOK2,16%
same,%Inh,TAOK3,32%
same,%Inh,TBK1,34%
same,%Inh,TEC,11%
same,%Inh,TESK1,26%
same,%Inh,TGFBR1; [1],0%
same,%Inh,TGFBR2,6%
same,%Inh,TIE1,17%
same,%Inh,TIE2,17%
same,%Inh,TLK1,14%
